Tb PYK inh = qHTS of Trypanosoma Brucei Inhibitors; pyruvate kinase (Trypanosoma brucei), Q57TT1; TbPYK enzyme, Kinase-Glo Plus ATP luminescence, 45 min; Potency, µM (highest dose often 76.8 µM), for the others: at the top dose activity, negative = inhibition, usual class: inhibitors; 410,000 tested, 0.12% active; AID 624173, 2012; further: potency means the concentration at half of the fitted maximal effect; on the % scale 0 is the no-effect control and ±100 the full control effect; nearly all actives have a fitted effect of over 50% in size
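Luminescent Kinase-Glo Plus end-point after 45 min room-temperature reaction of T. brucei pyruvate kinase started with 130 uM ADP (final). Buffer TEA 50 mM pH 7.2 with KCl, MgCl2, BSA, Tween-20; titration-based qHTS with fitted concentration-effect curves.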
FBPA Giardia inh = qHTS Assay for Inhibitors of Fructose-1,6-bisphosphate Aldolase from Giardia Lamblia | A8B2U2 | purified Giardia FBPA | Potency, µM (highest dose often 59.6 µM), without a hit: at the highest dose activity, negative = inhibition, usual class: inhibitors | 290,000 tested, 0.71% active | AID 2451, 2010; further: potency means the concentration at half of the fitted maximal effect; on the % scale 0 is the no-effect control and ±100 the full control effect; nearly all actives have a fitted effect of over 55% in size
Target sequence (A8B2U2 whole entry, looked up): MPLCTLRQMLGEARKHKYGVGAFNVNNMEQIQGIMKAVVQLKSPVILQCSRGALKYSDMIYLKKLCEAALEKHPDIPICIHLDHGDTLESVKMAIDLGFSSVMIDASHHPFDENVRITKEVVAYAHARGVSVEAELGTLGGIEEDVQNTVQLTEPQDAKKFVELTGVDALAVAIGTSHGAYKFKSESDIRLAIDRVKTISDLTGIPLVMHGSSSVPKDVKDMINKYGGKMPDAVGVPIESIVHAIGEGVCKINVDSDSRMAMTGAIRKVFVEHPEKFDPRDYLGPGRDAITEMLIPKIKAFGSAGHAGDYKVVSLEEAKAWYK
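40 nM FBPA preincubated 10 min at RT with compound (up to 57.5 uM final), then substrate plus GAPDH/TPI/NAD/arsenate coupling and diaphorase/resazurin added. Fluorescence read after 20 min at RT, 525/598 nm.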
Shiga inhibitor = A qHTS for Small Molecule Inhibitors of Shiga Toxin. Vero cells, Shiga toxin protein synthesis inhibition reporter. inhibition, % at 38.7 µM. 290,000 tested, 9.2% active. AID 2315, 2010; in the data active means inhibition mostly above about 28%, no sharp cut-off; inactive means mostly below about 43%; further: 0% is about no effect
Sm TGR block = qHTS Assay for the Inhibitors of Schistosoma Mansoni Peroxiredoxins | purified TGR, DTNB reduction, TNB absorbance 405 nm | Potency, µM (doses to about 114 µM), inactives show at the highest dose activity change, negative = inhibition, actives largely listed as inhibitors | 360,000 tested, 3% active; further: potency means the concentration at half of the fitted maximal effect; on the % scale 0 is the no-effect control and ±100 the full control effect; nearly all actives have a fitted effect of over 60% in size
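First, TGR (20 nM dispensed) and NADPH were mixed with compound. Second, a 15 min room-temperature incubation followed. Third, further NADPH and then DTNB were added to start the reaction. Finally, TNB absorbance was monitored kinetically.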
Cycloheximide cs = Cycloheximide Counterscreen for Small Molecule Inhibitors of Shiga Toxin; AID 2314, 2010; max response, %; 300,000 tested, 12% active; cell reporter, cycloheximide protein synthesis inhibition counterscreen; in the data active means max response mostly above about 13%, no sharp cut-off; inactive means mostly below about 14%; further: read at 38.3 µM for the half of the compounds with a filed dose; 0% is about no effect
LmPK inhibitor = qHTS Assay for Inhibitors of Leishmania Mexicana Pyruvate Kinase (LmPK) | Q27686 | purified LmPK, Kinase-Glo ATP luminescence, 1 h | Potency, µM (series often up to 57.5 µM), for inactives: at the highest dose activity change, negative = inhibition, actives largely listed as inhibitors | 290,000 tested, 0.37% active | AID 1721, 2009; further: potency means the concentration at half of the fitted maximal effect; on the % scale 0 is the no-effect control and ±100 the full control effect
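Purified LmPK (0.1 nM) converted ADP (0.1 mM) to ATP with PEP (0.5 mM) in imidazole buffer pH 7.2 with KCl and MgCl2, 1 h at room temperature. ATP was read by Kinase-Glo luminescence; data normalized to uninhibited and no-enzyme controls.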
Numbers without * were called inactive; i = inactive; ? = inconclusive; . = not tested or not shown; + = active, no number; [ ] = another dose, or the depositor's remark. The full list was thinned out, with hits kept by preference. Unless noted, the call rests on the fitted dose curve; in most records, active means well fitted curve in the direction sought with a large enough effect; inconclusive means small, poorly fitted or top-dose-only effect, or another doubt; inactive means no such curve, though single readings can be large; an effect the other way counts as inactive or inconclusive.

SMILES	Tb PYK inh	FBPA Giardia inh	Shiga inhibitor	Sm TGR block	Cycloheximide cs	LmPK inhibitor
O=C(NCc1ccccc1)/C(=C\c1cccc([N+](=O)[O-])c1)NC(=O)c1ccco1	-2%	.	.	.	.	.
O=c1c(Br)c(N2CCCCC2)cnn1-c1ccccc1	-15%	0%	116*	1%	21*	-2%
O=C(Nc1ccccc1Cl)Oc1ccc(-c2ccccc2)cc1	-1%	-1%	36	0%	18*	-1%
COc1ccc(C(=O)Nc2cnc3sc(C)nn3c2=O)cc1	-6%	8%	46*	-1%	24*	-8%
CCC(C)(C)NC(=O)Cc1ccc(Cl)cc1	-9%	-3%	28	.	25*	4%
Clc1ccc2nc(CSc3nncn3-c3ccccc3)cn2c1	-22%	-2%	-2	-2%	-1	-1%
COC(=O)c1sc(NC(=O)COc2ccc(OC)cc2)nc1C	-6%	.	.	.	.	.
FC(F)Oc1ccc(NC(=S)NCCc2ccccn2)cc1	1%	-2%	45	0%	29*	-1%
O=C(O)C/C(=C\c1cc2c(cc1Br)OCO2)c1nc2ccccc2s1	0%	13%	-12	-7%	20	-2%
Cc1ccc(NC(=O)ON=C2CCCC2)cc1	1%	3%	+	5%	55*	-2%
CCN(CCCNC(=O)CN1N=C(c2ccc(OC)cc2)CCC1=O)c1cccc(C)c1	0%	.	.	-4%	.	.
CCCCC1=CC2=C(c3ccco3)C(=O)C(C)(OC(=O)c3ccc(OC)cc3)C(=O)C2=CN1CCN1CCOCC1 (stereo not drawn)	-9%	?	11	45µM*	-3	-7%[11.5 µM]
CCN(CC)C(=O)c1cc2c(=O)n3ccccc3nc2s1	1%	0%	38	0%	22	-2%
O=C(Nc1ccc2ccccc2c1)c1cccc2ccccc12	1%	.	.	.	.	.
CC1CCC(NC(=O)COC(=O)CCC(=O)c2ccc(Cl)s2)CC1 (stereo not drawn)	-1%	.	.	-10%	.	.
COc1ccc(-n2nc(C(=O)NCC(=O)N3CCN(c4ccccc4)CC3)c3ccccc3c2=O)c(OC)c1	0%	2%	37	-16%	16	-3%
Cn1c(SCC(=O)Nc2ccc(Br)cc2)nc(O)cc1=O	4%	6%	19	8%	-3	3%
CC1CCCCN1C(=O)CSc1nc2ccccc2nc1Cc1ccc(Cl)cc1 (stereo not drawn)	-5%	.	.	11%	.	.
CCOc1ccc(NC(=O)c2ccco2)cc1	6%	0%	47*	-9%	30*	-29%
Cc1ccc(C2CC(=O)Oc3cc(O)ccc32)cc1 (stereo not drawn)	1%	9%[89.2 µM]	-11	2%	-3	-1%
CC1(C)CC(=O)C(C(C2=C(O)CC(C)(C)CC2=O)c2ccc(Br)s2)C(=O)C1 (stereo not drawn)	?	-1%	-7	10µM*	-1	5%
CS(=O)(=O)N(Cc1ccccc1)c1ccc(C(=O)Nc2ccc(Cl)cc2)cc1	-6%	.	.	0%	.	.
CC(CNC(=O)c1ccc2c(c1)nc1n2CCCCC1)c1ccccc1 (stereo not drawn)	-1%	.	.	1%	.	.
CSc1ccccc1OCc1cc(C(=O)N(C)Cc2nonc2C)no1	3%	4%	189*	-31%	59*	2%
CCOC(=O)c1ccc(NC(=O)CC2SC(=NC)N(C)C2=O)cc1 (stereo not drawn)	8%	0%	24	-7%	-1	-1%
SMILES	Tb PYK inh	FBPA Giardia inh	Shiga inhibitor	Sm TGR block	Cycloheximide cs	LmPK inhibitor
O=C1C=C(c2ccccc2)C(=O)N1Nc1ccccc1	?	-7%	-19	14µM*	-2	0%
COc1ccc(C(=O)COC(=O)CN2C(=O)c3ccccc3C2=O)c(OC)c1	-4%	.	-14	1%	-4	1%
COc1ccc(/C(N)=N/OC(=O)CC2CCCCC2)cc1OC	-6%	.	55*	2%	50*	-1%
CCCCCCc1ccc(N2C[C@H](Cc3ccccc3)[C@@H](CC(=O)Nc3ccccc3)C2=O)cc1	6%	-13%	44*	26%	17*	-1%
CC(C)NC(=S)n1cc(C(=O)c2cc(Cl)cc(Cl)c2O)cn1	-1%	15%	-4	-10%	-5	3%
O=C(Nc1ccc(-c2csc(-c3ccccc3)n2)cc1)c1ccccc1	3%	2%	-10	0%	-2	-2%
COc1ccc(NC(=O)/C(C#N)=C\c2ccc(-c3cccc(C(=O)O)c3C)o2)cc1	-3%	1%	35*	-4%	21*	0%
COc1ccc(NC(=O)COCc2cc(-c3ccco3)on2)cc1Cl	10%[15.4 µM]	.	.	1%	.	.
CCCC[C@]12Cc3ccccc3C(O1)c1c(c3ccccc3oc1=O)O2	.	12%[12.9 µM]	i	1%[22.9 µM]	-1	-10%[11.5 µM]
COC(=O)COc1ccc(S(=O)(=O)NCc2ccco2)cc1	6%	2%	-3	35µM*	-3	-1%
Cc1cc(C(=O)Nc2sc(C)c(C)c2C#N)no1	-1%	-10%	59*	-20%	41*	-1%
c1ccc2cc(OCCOCCOc3ccc4ccccc4c3)ccc2c1	1%	1%	-4	12%	2	7%
O=C(Nc1ccccn1)c1ccc2ccccc2c1O	-5%	?	66*	2%	40*	-2%
COc1ccc(NC(=O)C2C3C=CC(O3)C2C(=O)O)cc1 (stereo not drawn)	1%	-5%	1	45µM*	1	-2%
Cc1ccc(N=Cc2cccc(O)c2O)c(C)c1	.	?	37*	-1%	25	-25%
Oc1ccc(/C=N/N2CCN(C3c4ccccc4-c4ccccc43)CC2)cc1	4%	29%	-4	0%	-2	3%
CCCC[C@]12Cc3cc(OC)c(OC)cc3C(O1)C1=C(O2)C(=O)c2ccccc2C1=O	.	?	i	?	-2	-5%[11.5 µM]
COC(=O)c1sccc1NC(=S)N(C)C1CCCCC1	7%	-1%	17	4%	7	-3%
Cc1cc(C)c(NC(=O)Cn2c(=O)n(CC3CCCO3)c(=O)c3ccccc32)c(C)c1 (stereo not drawn)	-1%	.	.	-3%	.	.
COc1ccc(C(C#N)N2N=C(C)CC2c2ccccc2)cc1OC (stereo not drawn)	3%	?	-11	?	-2	3%

Assay outcomes as filed in PubChem.
